The record followed here is PubChem BioAssay (EPA / NIEHS).

Results filed as inconclusive are left out. Calls of active or inactive are those of the source. Rule for the calls: active = hit-call score of the fitted dose curve at least 0.9, where 1 is the maximum; inconclusive = response in the unintended direction; inactive = score below 0.9.

Sequence of human LYN Proto-Oncogene, Src family Tyrosine Kinase (LynA), LYN (gene 4067) (P07948 whole entry, looked up): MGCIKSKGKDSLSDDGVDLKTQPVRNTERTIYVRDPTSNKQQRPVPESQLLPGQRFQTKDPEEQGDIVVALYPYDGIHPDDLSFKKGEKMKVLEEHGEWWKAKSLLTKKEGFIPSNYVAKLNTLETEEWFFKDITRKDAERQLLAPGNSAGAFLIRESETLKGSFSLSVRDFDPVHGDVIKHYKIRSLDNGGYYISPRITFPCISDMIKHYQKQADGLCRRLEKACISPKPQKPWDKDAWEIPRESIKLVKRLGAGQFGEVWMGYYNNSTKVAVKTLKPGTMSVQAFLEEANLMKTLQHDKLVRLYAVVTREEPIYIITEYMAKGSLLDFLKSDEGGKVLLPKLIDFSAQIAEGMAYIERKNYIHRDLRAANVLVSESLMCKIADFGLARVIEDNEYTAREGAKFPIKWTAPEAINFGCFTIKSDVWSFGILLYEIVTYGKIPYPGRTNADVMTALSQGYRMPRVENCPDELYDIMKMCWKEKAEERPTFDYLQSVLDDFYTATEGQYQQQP
Sequence of Mitogen-activated protein kinase 3 (Homo sapiens) (P27361 whole entry, looked up): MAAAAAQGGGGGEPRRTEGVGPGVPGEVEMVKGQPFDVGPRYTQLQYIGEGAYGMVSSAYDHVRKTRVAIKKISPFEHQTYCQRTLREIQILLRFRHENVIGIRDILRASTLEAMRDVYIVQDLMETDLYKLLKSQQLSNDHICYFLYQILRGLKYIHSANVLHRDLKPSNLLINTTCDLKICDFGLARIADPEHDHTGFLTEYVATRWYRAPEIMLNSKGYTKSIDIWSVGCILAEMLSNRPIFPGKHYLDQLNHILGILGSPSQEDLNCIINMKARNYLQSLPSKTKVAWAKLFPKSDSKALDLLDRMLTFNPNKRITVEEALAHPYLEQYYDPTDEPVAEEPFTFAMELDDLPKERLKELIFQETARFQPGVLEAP
Sequence of human Matrix Metalloproteinase-3 (MMP3), MMP3 (gene 4314) (P08254 whole entry, looked up): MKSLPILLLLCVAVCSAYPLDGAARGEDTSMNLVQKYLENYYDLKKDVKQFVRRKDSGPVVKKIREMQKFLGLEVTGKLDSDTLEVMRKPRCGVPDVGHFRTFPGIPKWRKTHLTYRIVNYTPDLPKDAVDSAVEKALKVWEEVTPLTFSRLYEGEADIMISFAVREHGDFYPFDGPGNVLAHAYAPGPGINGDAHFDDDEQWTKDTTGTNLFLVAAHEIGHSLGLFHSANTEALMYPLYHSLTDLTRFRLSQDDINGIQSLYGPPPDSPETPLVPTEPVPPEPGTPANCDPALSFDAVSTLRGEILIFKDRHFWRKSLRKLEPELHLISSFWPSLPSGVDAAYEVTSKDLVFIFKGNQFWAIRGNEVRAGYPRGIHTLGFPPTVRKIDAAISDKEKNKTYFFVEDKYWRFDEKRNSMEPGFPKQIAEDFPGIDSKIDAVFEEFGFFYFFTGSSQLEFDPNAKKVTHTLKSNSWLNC
Sequence of human Matrix Metalloproteinase-7 (MMP7), MMP7 (gene 4316) (P09237 whole entry, looked up): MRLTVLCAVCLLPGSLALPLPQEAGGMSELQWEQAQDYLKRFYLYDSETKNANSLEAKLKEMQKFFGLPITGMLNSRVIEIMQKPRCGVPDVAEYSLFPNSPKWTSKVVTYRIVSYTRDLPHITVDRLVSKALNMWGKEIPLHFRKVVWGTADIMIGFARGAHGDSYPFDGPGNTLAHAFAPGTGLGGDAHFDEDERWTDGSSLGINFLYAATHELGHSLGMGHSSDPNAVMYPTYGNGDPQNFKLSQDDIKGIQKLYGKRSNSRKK

One assay concerns the target human LYN Proto-Oncogene, Src family Tyrosine Kinase (LynA), LYN (gene 4067) (UniProt P07948). The experiment in a line: NVS_ENZ_hLynA: NovaScreen (NVS) Enzymatic Assay for human LYN Proto-Oncogene, Src family Tyrosine Kinase (LynA) (AID 2283173). A digest of the protocol:
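Recombinant kinase with fluorescent substrate; product separated from substrate by electrophoretic mobility shift and read 1 h after dosing. Duplicate screen at 25 uM, then concentration-response up to 50 uM; activity scored as signal loss against DMSO.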
`NC(=O)NO`: the compound was called inactive.

For the compound `CC(C)CCCCCCCOC(=O)CCCCC(=O)OCCCCCCCC(C)C`, the call was inactive.

In the case of `CC(C)CC(C)(O)C#CC(C)(O)CC(C)C` (stereo not given), the compound was called inactive. Consider `O=C(O)c1cccc(Oc2ccccc2)c1`, for which the call was inactive. For the compound `CC(C)c1cccc(C(C)C)c1N1C(=O)c2ccc(O)cc2C1=O`, the compound was called inactive.

The next assay has as its target Mitogen-activated protein kinase 3 (Homo sapiens) (UniProt P27361). Description: NVS_ENZ_hMAPK3: NovaScreen (NVS) Enzymatic Assay for human Mitogen-Activated Protein Kinase 3 (MAPK 3) (AID 2283177). A digest of the protocol: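 Cell-free enzymatic assay with recombinant protein and specific substrate; fluorescence and electrophoretic mobility shift read-out 1 h after dosing. Primary screen duplicate at 25 uM; actives then run in concentration-response up to 50 uM, loss of signal versus DMSO.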
`CCCCC(CC)COC(=O)CCCCCCCCC(=O)OCC(CC)CCCC` (stereo not given): the call was inactive. Consider `O=C(NS(=O)(=O)/C=C/c1ccccc1)c1ccc(F)cc1Cl`, for which the compound was classed as inactive. Take `CC(C)c1cccc(C(C)C)c1N1C(=O)c2ccc(O)cc2C1=O`: the call was inactive. Still for that read-out and setting: in the case of `O=C(O)c1cccc(N(Cc2cccnc2)c2ccc(OC(F)F)c(OC(F)F)c2)c1` it was “inactive”. For the compound `Cn1c(=O)cc(Oc2ccc(F)cc2F)c2cnc(NCC(C)(C)O)nc21`, the AC50 (usually the midpoint of the concentration-response curve, whichever way the signal moves) was 34.6 µM (active).

Another assay concerns the target human Matrix Metalloproteinase-7 (MMP7), MMP7 (gene 4316) (UniProt P09237). The experiment in a line: NVS_ENZ_hMMP7: NovaScreen (NVS) Enzymatic Assay for human Matrix Metalloproteinase-7 (MMP7) (AID 2283183). The essentials:
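Cell-free fluorescence enzymatic assay read 1 h after compound addition, activity loss analyzed against DMSO. Primary duplicate testing at 25 uM; compounds meeting threshold rerun in singleton concentration-response up to 50 uM.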
As to `O=C(O)c1cccc(Oc2ccccc2)c1`, the call was inactive. Regarding `CCOCCOCCOCCO`, the AC50 was 28.2 µM (active).

Regarding `C=CC(=C)CCC=C(C)C`, the AC50 was 6.56 µM (active).

In the case of `CC(C)c1cccc(C(C)C)c1N1C(=O)c2ccc(O)cc2C1=O`, the call was inactive. The same measure, in the same setting: the same measure for `CC(C)CCO`: “inactive”; for `CCCCCCc1ccc(O)cc1O`: “inactive”.

For the next assay, the target named is human Matrix Metalloproteinase-2 (MMP2), MMP2 (gene 4313) (UniProt P08253). Description: NVS_ENZ_hMMP2: NovaScreen (NVS) Enzymatic Assay for human Matrix Metalloproteinase-2 (MMP2) (AID 2283184). A digest of the protocol: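 Cell-free recombinant MMP2 activity with a fluorescent substrate, read 1 h after dosing. Primary screen in duplicate at 25 uM; actives then run in concentration series; loss of signal fitted versus DMSO.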
Sequence of human Matrix Metalloproteinase-2 (MMP2), MMP2 (gene 4313) (P08253 whole entry, looked up): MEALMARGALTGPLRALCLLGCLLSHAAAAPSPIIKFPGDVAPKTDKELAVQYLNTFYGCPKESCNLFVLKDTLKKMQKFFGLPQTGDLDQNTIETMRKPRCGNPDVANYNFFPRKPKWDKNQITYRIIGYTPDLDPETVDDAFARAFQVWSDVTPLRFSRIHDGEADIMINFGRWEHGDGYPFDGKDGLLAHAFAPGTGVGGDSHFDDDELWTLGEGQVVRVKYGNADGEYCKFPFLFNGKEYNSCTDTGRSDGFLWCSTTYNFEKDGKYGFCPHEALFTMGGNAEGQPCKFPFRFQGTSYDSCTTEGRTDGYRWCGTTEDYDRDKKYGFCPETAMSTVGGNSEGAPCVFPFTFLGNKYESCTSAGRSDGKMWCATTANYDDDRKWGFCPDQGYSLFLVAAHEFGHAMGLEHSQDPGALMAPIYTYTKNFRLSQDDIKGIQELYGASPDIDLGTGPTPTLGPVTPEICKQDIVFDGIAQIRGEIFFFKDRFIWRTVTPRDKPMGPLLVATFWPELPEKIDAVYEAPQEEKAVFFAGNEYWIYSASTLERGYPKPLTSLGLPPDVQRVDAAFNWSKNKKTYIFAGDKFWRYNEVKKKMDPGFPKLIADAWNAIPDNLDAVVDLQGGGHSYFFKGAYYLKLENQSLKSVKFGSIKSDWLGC
As to `CCCCC(CC)COC(=O)c1ccc(C(=O)OCC(CC)CCCC)cc1` (stereo not given), the result was inactive.

For `O=C(O)CCN(C1(C(=O)NO)CCCC1)S(=O)(=O)c1ccc(Oc2ccc(F)cc2)cc1`, the AC50 was 0.0139 µM (active).

Turning to `CC(C)c1cccc(C(C)C)c1N1C(=O)c2ccc(O)cc2C1=O`, the outcome was inactive. For `C=CCCCCCCCCC(=O)O`, the call was inactive.

For `COC(=O)CC(=O)OC`, the AC50 was 7.18 µM (active).

Another assay concerns the target human Matrix Metalloproteinase-3 (MMP3), MMP3 (gene 4314) (UniProt P08254). Description: NVS_ENZ_hMMP3: NovaScreen (NVS) Enzymatic Assay for human Matrix Metalloproteinase-3 (MMP3) (AID 2283185). A digest of the protocol:
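Cell-free recombinant human MMP3 activity, fluorescence intensity read 1 h after dosing. Primary screen duplicate at 25 uM, actives retested in concentration series; loss of signal vs DMSO baseline.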
`Cc1[nH]cnc1C[C@H]1CCc2c(C)c3ccccc3n2C1=O`: the AC50 was 29.9 µM (active). The same measure, in the same setting: in the case of `O=C(O)CCN(C1(C(=O)NO)CCCC1)S(=O)(=O)c1ccc(Oc2ccc(F)cc2)cc1` it was 8.47 µM (active).

For the compound `CC(C)CCO`, the compound was called inactive.

As to `O=C(OC[C@H]1O[C@@H](OC(=O)c2cc(O)c(O)c(OC(=O)c3cc(O)c(O)c(O)c3)c2)[C@H](OC(=O)c2cc(O)c(O)c(OC(=O)c3cc(O)c(O)c(O)c3)c2)[C@@H](OC(=O)c2cc(O)c(O)c(OC(=O)c3cc(O)c(O)c(O)c3)c2)[C@@H]1OC(=O)c1cc(O)c(O)c(OC(=O)c2cc(O)c(O)c(O)c2)c1)c1cc(O)c(O)c(OC(=O)c2cc(O)c(O)c(O)c2)c1`, the AC50 was 0.437 µM (active).
